Test results: PubChem BioAssay (Tox21)
Records with an inconclusive call do not appear. Active and inactive are the calls of the source. Unless noted, the call rests on the fitted dose curve; in most records, active means well fitted curve in the direction sought with a large enough effect in the repeat runs; inconclusive means weak or mixed curves; inactive means no such curve, though single readings can be large; an effect the other way counts as inactive or inconclusive.

Columns and labels:
[1] = qHTS assay to identify small molecule antagonists of the estrogen receptor alpha (ER-alpha) signaling pathway using the BG1 cell line in the presence of 0.1 nM 17-beta-estradiol - cell viability counter screen (AID 1259241); further: nearly all actives have a fitted effect of over 40% in size
Outline: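 Viability in VM7Luc4E2 cells after 22 hr compound exposure under 0.1 nM 17beta-estradiol stimulation, by CellTiter-Fluor.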

[2] = qHTS assay to identify small molecule antagonists of the androgen receptor (AR) signaling pathway using the MDA cell line in the presence of 0.5 nM R1881 - cell viability counter screen (AID 1259242); further: nearly all actives have a fitted effect of over 45% in size
Outline: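 Live-cell protease activity was measured by CellTiter-Fluor fluorescence after 30 min. Before that, MDA-kb2 MMTV-luciferase cells had 16 hr at 37C without CO2, exposed to test compounds and 0.5 nM R1881 final.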

[3] = molecular target: Androgen receptor (Homo sapiens) (UniProt P10275); assay: qHTS assay to identify small molecule antagonists of the androgen receptor (AR) signaling pathway using the MDA cell line in the presence of 0.5 nM R1881 (AID 1259243); further: nearly all actives have a fitted effect of over 50% in size
Outline: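 Luminescent reporter readout (ONE-Glo, 30 min, room temperature) after 16 hr co-treatment of MDA-kb2 cells with test compounds and 0.5 nM R1881 final, at 37C without CO2. The MMTV-driven luciferase responds to both AR and GR.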

[4] = molecular target: Estrogen receptor (Homo sapiens) (UniProt P03372); assay: qHTS assay to identify small molecule antagonists of the estrogen receptor alpha (ER-alpha) signaling pathway using the BG1 cell line in the presence of 0.1 nM 17-beta-estradiol (AID 1259244); further: nearly all actives have a fitted effect of over 50% in size
Outline: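 Luciferase luminescence (ONE-Glo, 30 min at room temperature) was read after 22 hr at 37C exposure to compounds plus 17beta-estradiol at 0.1 nM final. Cells were VM7Luc4E2 with endogenous ER-alpha and an ERE-driven luciferase, pre-cultured 5 days in hormone-depleted medium.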

[5] = qHTS assay to identify small molecule HDAC inhibitors (AID 1259364); further: nearly all actives have a fitted effect of over 45% in size; further: potency means the concentration at half of the fitted maximal effect; on activity change, negative = inhibition: top concentration of the series differs between compounds
Outline: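 Luminescence read after 30 min room-temperature HDAC-Glo incubation measures cellular class I/II HDAC activity. Compounds were applied for 2 hr at 37 C to HCT-116 wild-type cells seeded the day before.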

[6] = qHTS assay to identify small molecule HDAC inhibitors - cell viability counter screen (AID 1259365); further: series mostly up to about 92 µM; nearly all actives have a fitted effect of over 50% in size
Outline: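 Cytotoxicity was gauged in wild-type HCT-116 cells after a brief 2hr treatment with DMSO-dissolved compounds at 37C and 5% CO2, using CellTiter-Glo luminescence developed for 30min at room temperature.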

[7] = qHTS assay to identify small molecule agonists of the sonic hedgehog signaling (Shh) pathway - cell viability counter screen (AID 1259366); further: nearly all actives have a fitted effect of over 50% in size
Outline: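 Stable Gli1-Luc NIH/3T3 clone, 2,000 cells/well. Compound exposure 24hr at 37C. Read-out: CellTiter-Fluor fluorescence.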

[8] = qHTS assay to identify small molecule antagonists of the sonic hedgehog signaling (Shh) pathway - cell viability counter screen (AID 1259367); further: nearly all actives have a fitted effect of over 55% in size
Outline: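 Tox21 library chemicals were tested on a Gli1-Luc NIH/3T3 clone (2,000 cells/well) stimulated by conditioned medium; viability was quantified as fluorescence from CellTiter-Fluor reagent added at 23 hr.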

[9] = qHTS assay to identify small molecule agonists of the sonic hedgehog signaling (Shh) pathway (AID 1259368; calls by dose curve;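 further: NIH/3T3-derived 3T3Gli1-Luc cells carrying a stable Gli1-driven firefly luciferase reporter; series mostly up to about 92 µM; nearly all actives have a fitted effect of over 15% in size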)
Outline: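 Luminescence was read after 30 min at room temperature with luciferase reagent. Before that, 3T3Gli1-Luc cells (NIH/3T3 clone, stable Gli1-Luc reporter; 2,000/well) were exposed to compounds for 24 hr at 37C, 5% CO2, compounds being added 4 hr post-plating.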

[10] = molecular target: Estrogen receptor beta (Homo sapiens) (UniProt Q92731); assay: qHTS assay to identify small molecule agonists of the estrogen receptor beta (ER-beta) signaling pathway (AID 1259377; active means well fitted activation curve with a large enough effect in the signal ratio in the repeat runs, not every such curve was filed as active; the % refers to the signal ratio)
Outline: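 Measured by fluorescence intensity from a B/G FRET beta-lactamase substrate (2 h, room temperature) in ER-beta-UAS-bla HEK293T cells treated with DMSO-dissolved compounds for 16 hr at 37C and 5% CO2.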

[11] = molecular target: Estrogen receptor beta (Homo sapiens) (UniProt Q92731); assay: qHTS assay to identify small molecule antagonists of the estrogen receptor beta (ER-beta) signaling pathway (AID 1259378; active means well fitted inhibition curve with a large enough effect in the signal ratio in the repeat runs, not every such curve was filed as active; the % refers to the signal ratio)
Outline: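 ER-beta-UAS-bla HEK293T cells in 2% charcoal-stripped FBS medium treated with compound plus 1nM final 17-beta-estradiol for 16 hr at 37C. Beta-lactamase reporter read by FRET substrate fluorescence after 2 hours at room temperature.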

[12] = qHTS assay to identify small molecule agonists of the androgen receptor (AR) signaling pathway in the presence of an antagonist - cell viability counter screen (AID 1259379);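 further: MDA-kb2 human breast cancer cells carrying an MMTV luciferase reporter; series mostly up to about 92 µM; nearly all actives have a fitted effect of over 25% in size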
Outline: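 Cytotoxicity counter-screen run in the same wells as the nilutamide-challenged (3.0 µM final) AR agonist assay in MDA-kb2 cells. Compounds tested at 15 concentrations for 16 h, 37 °C without CO2; CellTiter-Fluor fluorescence read.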

[13] = qHTS assay to identify small molecule agonists of the estrogen receptor beta (ER-beta) signaling pathway - cell viability counter screen (AID 1259380); further: nearly all actives have a fitted effect of over 30% in size; further: potency means the concentration at half of the fitted maximal effect
Outline: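 Cell viability counter screen: CellTiter-Glo luminescence (30 min, room temperature) measured in the same wells as the beta-lactamase readout, after 16 hr compound exposure at 37C of ER-beta-bla HEK293T cells in 2% charcoal-stripped FBS medium.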

[14] = molecular target: Androgen receptor (Homo sapiens) (UniProt P10275); assay: qHTS assay to identify small molecule agonists of the androgen receptor (AR) signaling pathway in the presence of an antagonist (AID 1259381; calls by dose curve; further: nearly all actives have a fitted effect of over 15% in size)
Outline: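 Agonist-mode confirmation run against 3.0 uM final nilutamide: compounds titrated at 15 concentrations onto MDA-kb2 MMTV-luciferase reporter cells. Luminescence measured with ONE-Glo following 16 hr incubation, 37C, 0% CO2.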

[15] = qHTS assay to identify small molecule antagonists of the estrogen receptor beta (ER-beta) signaling pathway - cell viability counter screen (AID 1259382); further: series mostly up to about 92 µM; nearly all actives have a fitted effect of over 55% in size
Outline: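 Cytotoxicity was measured in the same wells by CellTiter-Glo luminescence after 30 min at room temperature. Cells were ER-beta-bla HEK293T in charcoal-stripped serum, given compound together with 1 nM E2 and incubated 16 h at 37C.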

[16] = molecular target: Estrogen receptor (Homo sapiens) (UniProt P03372); assay: qHTS assay to identify small molecule agonists of the estrogen receptor alpha (ER-alpha) signaling pathway in the presence of an antagonist (AID 1259383; calls by dose curve; further: top concentration of the series differs between compounds; nearly all actives have a fitted effect of over 15% in size)
Outline: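 Agonist-mode confirmation run in the presence of 10.0nM (final) ICI-182,780 antagonist. The reporter was ERE-driven luciferase in VM7Luc4E2 cells, grown in charcoal-stripped serum. Cells were exposed to 15-concentration compound series for 22hr, then ONE-Glo luminescence was read.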

[17] = qHTS assay to identify small molecule agonists or antagonists of the thyroid stimulating hormone receptor (TSHR) signaling pathway - wild type cell line counter screen (AID 1259384; calls by dose curve)
Outline: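 Wild-type Hek293 cells, 800/well, 18 h at 37C, then compound with Ro20-1724 for 30 min RT. cAMP by HTRF (cAMP-d2/anti-cAMP cryptate), 1 h RT, fluorescence read. 15 concentrations, triplicates.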

[18] = molecular target: Thyrotropin receptor (Homo sapiens) (UniProt P16473); assay: qHTS assay to identify small molecule antagonists of the thyroid stimulating hormone receptor (TSHR) signaling pathway (AID 1259385; calls by dose curve; further: nearly all actives have a fitted effect of over 20% in size; further: potency means the concentration at half of the fitted maximal effect)
Outline: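 TSHR-HEK293 cells (800/well) plated 18 h, then compounds with Ro20-1724 and TSH at 1.5 ng/mL final, 30 min at room temperature. cAMP quantified by HTRF (cAMP-d2/anti-cAMP-cryptate, 1 h); 15 concentrations in triplicate.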

[19] = qHTS assay to identify small molecule antagonists of the sonic hedgehog signaling (Shh) pathway (AID 1259369; calls by dose curve; further: nearly all actives have a fitted effect of over 45% in size; further: potency means the concentration at half of the fitted maximal effect)
Outline: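 Antagonist mode: compound added to 3T3 Gli1-Luc cells followed by conditioned-medium stimulation, 24 h at 37 C, 5% CO2. Inhibition taken as loss of Gli1-driven luciferase luminescence.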

[20] = qHTS assay to identify small molecule phospholipidosis (PLD) inducers (AID 1259344; active means well fitted curve in the direction sought with a large enough effect; an effect the other way counts as inactive or inconclusive)
Outline: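 Image-based: LipidTOX Red pit count/intensity per well and per cell; HepG2, 24 h compound at 37 C, PFA fixation, Hoechst counterstain.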
On the % scale 0 is the no-effect control and ±100 the full control effect.

Chain of Thyrotropin receptor (Homo sapiens) (P16473 whole entry, looked up): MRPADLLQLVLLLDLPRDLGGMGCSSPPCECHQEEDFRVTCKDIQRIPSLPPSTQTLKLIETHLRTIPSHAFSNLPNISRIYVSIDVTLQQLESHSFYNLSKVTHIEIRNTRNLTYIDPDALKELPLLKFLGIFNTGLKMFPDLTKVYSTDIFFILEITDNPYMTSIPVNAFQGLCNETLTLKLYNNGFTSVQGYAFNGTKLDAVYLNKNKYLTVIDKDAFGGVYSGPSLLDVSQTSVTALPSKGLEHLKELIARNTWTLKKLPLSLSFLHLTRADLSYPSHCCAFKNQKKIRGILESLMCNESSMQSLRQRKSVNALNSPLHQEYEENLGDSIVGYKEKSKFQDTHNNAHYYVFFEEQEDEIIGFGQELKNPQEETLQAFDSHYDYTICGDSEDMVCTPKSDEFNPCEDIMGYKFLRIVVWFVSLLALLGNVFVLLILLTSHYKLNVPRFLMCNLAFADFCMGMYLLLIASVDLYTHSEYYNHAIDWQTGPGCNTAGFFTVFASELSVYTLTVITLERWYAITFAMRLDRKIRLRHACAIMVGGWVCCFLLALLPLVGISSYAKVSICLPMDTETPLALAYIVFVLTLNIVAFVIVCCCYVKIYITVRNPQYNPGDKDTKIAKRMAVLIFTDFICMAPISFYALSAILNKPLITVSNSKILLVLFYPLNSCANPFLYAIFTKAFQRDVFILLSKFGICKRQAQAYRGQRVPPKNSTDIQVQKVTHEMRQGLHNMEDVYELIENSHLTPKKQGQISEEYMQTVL
Chain of Estrogen receptor (Homo sapiens) (P03372 whole entry, looked up): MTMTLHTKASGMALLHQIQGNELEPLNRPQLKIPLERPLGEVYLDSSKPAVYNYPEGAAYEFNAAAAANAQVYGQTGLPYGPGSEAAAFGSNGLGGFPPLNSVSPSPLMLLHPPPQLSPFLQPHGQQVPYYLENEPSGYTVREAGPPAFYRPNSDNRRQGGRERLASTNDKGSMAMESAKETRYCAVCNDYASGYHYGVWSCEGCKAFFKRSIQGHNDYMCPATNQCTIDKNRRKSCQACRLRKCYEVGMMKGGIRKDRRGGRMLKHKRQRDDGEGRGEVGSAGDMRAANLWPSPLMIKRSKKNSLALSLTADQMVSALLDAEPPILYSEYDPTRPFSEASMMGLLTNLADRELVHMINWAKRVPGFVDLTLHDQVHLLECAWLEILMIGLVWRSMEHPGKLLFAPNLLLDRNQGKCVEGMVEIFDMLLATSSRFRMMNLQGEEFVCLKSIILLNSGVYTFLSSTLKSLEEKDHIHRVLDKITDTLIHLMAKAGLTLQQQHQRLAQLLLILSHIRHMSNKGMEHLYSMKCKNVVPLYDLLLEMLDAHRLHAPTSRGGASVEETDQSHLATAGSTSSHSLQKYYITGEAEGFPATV
Chain of Estrogen receptor beta (Homo sapiens) (Q92731 whole entry, looked up): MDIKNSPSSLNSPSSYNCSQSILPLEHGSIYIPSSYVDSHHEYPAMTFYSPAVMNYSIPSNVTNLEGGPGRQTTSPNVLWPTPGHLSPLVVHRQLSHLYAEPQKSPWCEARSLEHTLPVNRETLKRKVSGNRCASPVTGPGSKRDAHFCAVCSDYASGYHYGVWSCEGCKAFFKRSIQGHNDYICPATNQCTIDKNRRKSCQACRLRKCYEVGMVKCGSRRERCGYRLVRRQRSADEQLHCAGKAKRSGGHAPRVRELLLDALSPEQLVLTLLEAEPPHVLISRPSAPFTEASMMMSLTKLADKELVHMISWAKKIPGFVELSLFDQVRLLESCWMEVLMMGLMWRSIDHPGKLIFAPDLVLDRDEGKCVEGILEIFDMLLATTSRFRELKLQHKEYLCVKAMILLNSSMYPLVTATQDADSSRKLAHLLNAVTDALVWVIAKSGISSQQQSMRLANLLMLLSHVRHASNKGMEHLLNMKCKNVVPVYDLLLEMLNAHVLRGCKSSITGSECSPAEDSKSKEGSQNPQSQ
Chain of Androgen receptor (Homo sapiens) (P10275 whole entry, looked up): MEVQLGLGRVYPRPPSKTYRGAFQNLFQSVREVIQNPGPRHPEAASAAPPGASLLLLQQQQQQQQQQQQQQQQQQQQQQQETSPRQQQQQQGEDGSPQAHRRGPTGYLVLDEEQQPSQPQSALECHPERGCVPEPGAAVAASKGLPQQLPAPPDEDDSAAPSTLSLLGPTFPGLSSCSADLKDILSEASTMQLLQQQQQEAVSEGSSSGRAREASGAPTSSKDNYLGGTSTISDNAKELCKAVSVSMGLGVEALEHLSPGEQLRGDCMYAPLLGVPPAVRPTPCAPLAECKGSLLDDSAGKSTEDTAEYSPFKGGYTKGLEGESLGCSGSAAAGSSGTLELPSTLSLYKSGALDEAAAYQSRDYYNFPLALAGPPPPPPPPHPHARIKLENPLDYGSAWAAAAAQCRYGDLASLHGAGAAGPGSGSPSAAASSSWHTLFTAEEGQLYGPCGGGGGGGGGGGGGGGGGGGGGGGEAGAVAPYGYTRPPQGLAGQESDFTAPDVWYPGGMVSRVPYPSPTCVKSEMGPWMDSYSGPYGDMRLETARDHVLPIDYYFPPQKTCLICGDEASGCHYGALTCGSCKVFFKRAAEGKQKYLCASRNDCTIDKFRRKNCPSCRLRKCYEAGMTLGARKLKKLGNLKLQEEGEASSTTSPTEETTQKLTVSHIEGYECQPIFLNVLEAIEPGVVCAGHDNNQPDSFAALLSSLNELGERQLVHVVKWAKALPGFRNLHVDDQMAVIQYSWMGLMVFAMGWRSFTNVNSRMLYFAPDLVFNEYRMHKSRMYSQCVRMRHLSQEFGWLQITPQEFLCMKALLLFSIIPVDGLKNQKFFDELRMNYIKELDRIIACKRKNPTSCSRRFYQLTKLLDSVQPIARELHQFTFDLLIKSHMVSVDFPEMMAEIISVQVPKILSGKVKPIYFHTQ

CC(C)(Oc1ccc(Cl)cc1)C(=O)OCCCOC(=O)C(C)(C)Oc1ccc(Cl)cc1
active: Potency [18] 29.8 µM
inactive: Potency [1] | Potency [2] | Potency [3] | Potency [4] | Potency [5] | outcome [6] | Potency [7] | Potency [8] | outcome [9] | Potency [10] | Potency [11] | Potency [12] | Potency [13] | Potency [14] | Potency [15] | Potency [16] | Potency [17]

CC(=O)SCc1ccco1
inactive: Potency [1] | Potency [2] | Potency [3] | Potency [4] | Potency [5] | outcome [6] | Potency [7] | Potency [8] | outcome [9] | Potency [19] | Potency [10] | Potency [11] | Potency [12] | Potency [13] | Potency [14] | Potency [15] | Potency [16] | Potency [17] | Potency [18]

C=C(C)C(=O)OCCOc1ccccc1
inactive: Potency [1] | Potency [2] | Potency [3] | Potency [4] | outcome [6] | outcome [9] | Potency [11] | Potency [12] | Potency [13] | Potency [14] | Potency [15] | Potency [16] | Potency [17] | Potency [18]
active: Potency [5] 27.3 µM | Potency [19] 43.3 µM

C1CCC2OC2C1 (configuration not stated)
inactive: Potency [1] | Potency [2] | Potency [3] | Potency [4] | Potency [5] | outcome [6] | Potency [7] | Potency [8] | outcome [9] | Potency [11] | Potency [12] | Potency [13] | Potency [14] | Potency [15] | Potency [16] | Potency [17]

O=C(O)COC(=O)Cc1ccccc1Nc1c(Cl)cccc1Cl
inactive: Potency [1] | Potency [2] | Potency [3] | Potency [4] | Potency [20] | outcome [6] | Potency [7] | Potency [8] | outcome [9] | Potency [19] | Potency [10] | Potency [14] | Potency [16] | Potency [17] | Potency [18]

O=C(CCN1CCN2CCCC2C1)N1c2ccccc2Sc2ccc(Cl)cc21 (configuration not stated)
inactive: activity change, negative = cytotoxicity [1] -14.8% [at 19 µM] | viability change, negative = cytotoxic [2] -3.61% [at 19 µM] | activity, negative = inhibition [3] -18% [at 19 µM] | activity change, negative = inhibition [5] 3.91% [at 19 µM] | activity change, negative = cytotoxicity [6] -2.44% [at 19 µM] | activation [10] -2.5% [at 19 µM] | activity, negative = inhibition [11] -12.6% [at 19 µM] | activity change, negative = cytotoxicity [12] -7.38% [at 19 µM] | activity change, negative = cytotoxicity [13] -14.2% [at 19 µM] | activation [14] -1.48% [at 19 µM] | activity change, negative = cytotoxicity [15] -9.75% [at 19 µM] | activation [16] -1.43% [at 19 µM] | cAMP activity change [17] -1.23% [at 18.9 µM, active compounds read high]

CCCCCCc1ccc(N)cc1
inactive: Potency [1] | Potency [2] | Potency [3] | Potency [4] | Potency [5] | outcome [6] | Potency [7] | Potency [8] | outcome [9] | Potency [19] | Potency [10] | Potency [12] | Potency [14] | Potency [15] | Potency [16] | Potency [18]
active: Potency [13] 27.3 µM

O=C(O)[C@@H]1[C@H]2C[C@H]3c4[nH]c5ccccc5c4CCN3C[C@@H]2CC[C@@H]1O
inactive: Potency [1] | Potency [2] | Potency [3] | Potency [4] | Potency [20] | Potency [5] | outcome [6] | Potency [7] | Potency [8] | outcome [9] | Potency [19] | Potency [12] | Potency [13] | Potency [14] | Potency [15] | Potency [16] | Potency [17] | Potency [18]
